High-throughput results as filed in PubChem BioAssay.
TDP1 cell noCPT – qHTS for Inhibitors of human tyrosyl-DNA phosphodiesterase 1 (TDP1): qHTS in cells in absence of CPT | AID 686978, 2013 | 420,000 compounds, 15% hits | Potency, µM (series often up to 46.2 µM), for inactives: top-dose activity change, negative = growth inhibition, usual class: inhibitors | DT40 Tdp1-/- hTDP1 cells, no CPT, ATP luminescence, 48 h; note: potency is the fitted concentration of half-maximal effect; nearly all actives have a fitted effect of over 55% in size
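DT40 Tdp1-/-;hTDP1 cells, no CPT (DMSO vehicle only), 400 cells/well; compounds pin-transferred; ≥48 hr, 37 °C; CellTiter-Glo 30 min RT dark, luminescence read.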
HT1080 IDH1KD tx – toxicity to HT-1080 IDH1 knockdown cells (counter line); HT-1080 IDH1 knockdown viability, ATP luminescence, 48 h; AID 686971; 360,000 compounds, 2% hits; Potency, µM (top dose mostly 46.1 µM), inactives show at the highest dose activity, negative = toxicity, usual class: cytotoxic;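 note: potency is the fitted concentration of half-maximal effect; 0% = DMSO wells and -100% = cell-free medium wells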
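CellTiter-Glo luminescence after 48 h compound exposure at 37 degrees C of IDH1-knockdown HT-1080 cells in 5% FBS RPMI. %Activity scaled between DMSO wells and cell-free media wells, with curves fitted and assigned curve classes.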
TDP1 cell CPT – growth inhibition of DT40 Tdp1-/-;hTDP1 cells with camptothecin (screen for TDP1 inhibitors) | chicken DT40 Tdp1-/-;hTDP1 cells + 20 nM CPT, ATP luminescence, 48 h | Potency, µM (highest dose often 46.2 µM), for the others: at the highest dose activity change, negative = growth inhibition, most hits filed as inhibitors | 420,000 compounds, 12% hits; note: potency is the fitted concentration of half-maximal effect; nearly all actives have a fitted effect of over 55% in size
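Chicken DT40 Tdp1-/- cells complemented with human TDP1, 400 cells/well, exposed to compounds plus 20 nM camptothecin for at least 48 h at 37 C; viability read as ATP content by CellTiter-Glo luminescence.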
HT1080NT lethal – kills 2HG-producing HT-1080-NT fibrosarcoma cells; HT-1080-NT fibrosarcoma viability, CellTiter-Glo ATP luminescence, 48 h; Potency, µM (titrated, usually from 46.1 µM), without a hit: at the highest dose activity, negative = less viability, most hits filed as cytotoxic; 360,000 compounds, 1.6% hits;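 note: NT is the 2HG producing partner of a matched IDH1 knockdown line; potency is the fitted concentration of half-maximal effect; 0% = DMSO-treated cells and -100% = media-only wells without cells; nearly all actives have a fitted effect of over 55% in size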
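750 cells/well, RPMI + 5% FBS; 2 h settle, compound pin-transfer, 48 h at 37 degrees C. CellTiter-Glo 10 min RT, luminescence. Normalized to DMSO and media-only wells.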
IL-1B inflam inh – inflammasome signaling inhibition, IL-1 beta readout; THP-1 LPS/ATP IL-1B secretion, AlphaLISA, 16 h; stronger effect = lower value; activity change, % at 57.5 µM; 360,000 compounds, 4.7% hits; in the data active = activity change below about -50%; inconclusive = mostly about -30% to -49%
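THP-1 cells pretreated 1 hr with compounds (up to 57.5 uM final), then stimulated with LPS (250 ng/mL final) plus ATP (1.25 mM final); secreted IL-1B measured by AlphaLISA after 16 hr, decreased signal indicating inhibition.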
* marks the source's active call; other numbers are inactive results; ? = inconclusive; . = not tested or not shown; [ ] = another dose, or the depositor's remark. Compounds with a hit are over-represented: about 19% of the library has one in this group of screens. Unless noted, calls come from the whole dose curve; as a rule, active = well fitted curve in the direction sought with a large enough effect; inconclusive = small, poorly fitted or top-dose-only effect, or another doubt; inactive = no such curve, though single readings can be large; an effect the other way counts as inactive or inconclusive. Unless noted, % is set by controls: 0 for no effect and ±100 for the full control effect.

SMILES	TDP1 cell noCPT	HT1080 IDH1KD tx	TDP1 cell CPT	HT1080NT lethal	IL-1B inflam inh
Cc1cc(N2CCN(Cc3cn(C)nc3-c3cccc(Cl)c3)CC2)cc(C)n1	5.8µM*	16µM*	5.2µM*	15µM*	-82*
Cc1cc(-c2ccc(N=Nc3ccc4c(S(=O)(=O)O)cc(S(=O)(=O)O)c(N)c4c3O)c(C)c2)ccc1N=Nc1ccc2c(S(=O)(=O)O)cc(S(=O)(=O)O)c(N)c2c1O	12µM*	.	7.5µM*	.	.
COc1ccccc1NC(=O)Cc1nnc(SCC(=O)NC2CCCCC2C)n1C (stereo unspecified)	2%	7%	5%	5%	10
COc1cc(-c2nnc3sc(C4CCCCC4)nn23)cc(OC)c1OC	23µM*	-23%	16µM*	-8%	-27
Cc1cc(C(=O)NCC2CCC3(CCN(Cc4ccccc4C)CC3)O2)n(C)n1 (stereo unspecified)	-16%	.	-26%	.	.
COc1ccc(CCCC(=O)N/N=C/c2ccccc2OC)cc1	-5%	11%	-1%	0%	0
CCOC(=O)C1(C)CCN1C(=O)c1cccnc1Oc1ccccc1 (stereo unspecified)	-25%	6%	?	24%	19
CCC(C)C(=O)Nc1nc(C)c(-c2csc(Nc3cc(Cl)ccc3OC)n2)s1 (stereo unspecified)	10µM*	-10%	15µM*	-3%	7
Cc1ccc(NC(=O)C2CCN(c3ncnc4c3nc3n4CCCCC3)CC2)nc1	21µM*	-25%	23µM*	2%	-17
CCOc1ccccc1N1CCN(CC(=O)Nc2ccccc2C(=O)NC2CC2)CC1	16µM*	3%	21µM*	5%	12
CCc1ccc2ncc(S(=O)(=O)c3ccc(Cl)cc3)c(N3CCN(CC)CC3)c2c1	16µM*	.	?	.	.
CC(=O)n1nc(-c2cccnc2)nc1NCc1ccc(F)cc1	?	.	-27%	.	.
CN(C)CCCNC(=O)C[C@H]1C[C@H](C(=O)N2CCOCC2)[C@@]2(CCC3CCCC3)c3[nH]c4cc(CCC(=O)N(C)C)ccc4c3CCN2C1=O	-1%	5%	1%	4%	3
Cc1ccc2c(c1)[nH]c1c(=O)n(Cc3ccco3)cnc12	-29%	?	?	17%	?
COc1ccc(CCNC(=O)Nc2ccc3c(c2)c(=O)n(C)n3Cc2ccc(Cl)cc2)cc1OC	?	-25%	8.2µM*	-24%	-16
Cc1ccccc1Oc1ccc2c(c1)[C@@H]1C[C@H]3[C@@H](C(=O)N1CC2)[C@H](C)ON3C	23µM*	-4%	16µM*	2%	57
O=C(O)Cn1c(C(=O)Nc2nc(-c3ccccc3Cl)cs2)cc2ccccc21	-16%	.	-6%	.	.
Cc1ccccc1-n1c(SCc2ccccn2)nc2n[nH]c(C)c2c1=N	16µM*	-21%	21µM*	-18%	?
O=c1c2sc3ccccc3c2n(Cc2ccc(F)cc2)c(=O)n1Cc1ccccc1	-3%	.	-9%	.	.
O=C(C[n+]1cccc(I)c1)c1ccc(F)cc1	-28%	.	-19%	.	.
CN(CCCC(=O)NCCc1ccccc1)S(=O)(=O)c1ccc([N+](=O)[O-])cc1	-18%	0%	5%	-14%	16
COc1ccc(C(CCN)Cc2ccccc2)cc1 (stereo unspecified)	21µM*	-1%	29µM*	-3%	-51*
COc1ccc(-c2sc(NC(=O)c3ccc(C)cc3)nc2-c2ccc([N+](=O)[O-])cc2)cc1	?	-3%	23µM*	0%	-9
Cc1cnc(SCc2ccccn2)nc1C1CCCN(C(=O)c2ccc3c(c2)OCCO3)C1 (stereo unspecified)	-7%	.	17%[9.04 µM]	.	.
Cc1ccc(CCNC(=O)c2ccc3c(=O)n(-c4ccc(C)cc4)c(=O)[nH]c3c2)cc1	-13%	.	1%	.	.
SMILES	TDP1 cell noCPT	HT1080 IDH1KD tx	TDP1 cell CPT	HT1080NT lethal	IL-1B inflam inh
CC(=NN1CC(=O)NC1=O)c1ccc([N+](=O)[O-])o1	16µM*	-4%	?	?	9
CCOC(=O)c1ccccc1NC1CC(=O)N(c2ccccc2C)C1=O (stereo unspecified)	?	5%	?	18%	0
O=C(c1cccs1)N(CCN1CCCCC1)CC1CCCN(C2CCCC2)C1 (stereo unspecified)	-4%	-17%	?	-5%	-28
Cc1cc(C)cc(N(CCC#N)C(=O)COC(=O)C2CCN(c3ccc(C(F)(F)F)cn3)CC2)c1	?	-13%	?	-7%	-11
O=c1nc2sc3ccccc3n2c(=O)n1-c1cccc(Cl)c1	?	-17%	?	-8%	0
CN1N=C(C(=O)N2CCOc3ccc(CN4CCCC(C(=O)c5cccnc5)C4)cc3C2)CCC1=O (stereo unspecified)	?	.	4%[9.04 µM]	.	.
COc1ccc(N2C3=[N+](CCCC3)CC2(C)O)cc1 (stereo unspecified)	3.7µM*	-39%	4.1µM*	0%[9.24 µM]	6
Cc1nc2c(c(C)nn2-c2ccccc2)c(C)c1CCC(=O)NCCCOC(C)C	21µM*	-11%	-27%	-9%	15
CC1Cc2ccccc2N1CC(=O)Nc1cc(S(=O)(=O)N2CCOCC2)ccc1Cl (stereo unspecified)	23µM*	0%	?	-20%	-5
COc1ccccc1/C=C/C(=O)NC(=S)Nc1ccc(S(=O)(=O)N(C)c2ccccc2)cc1	23µM*	17%	?	14%	-3
N#Cc1ccc(Cl)cc1NC(=O)COC(=O)[C@H](CCC(N)=O)NC(=O)c1ccc(F)cc1	-20%	-2%	-2%	1%	5
CC1=NN(c2ccccc2C(=O)O)C(=O)C1N=Nc1ccccc1 (stereo unspecified)	21µM*	7%	13µM*	12%	17
Cc1occc1C(=O)N1CCN(c2ccc(Cl)c(Cl)c2)CC1	16µM*	-17%	?	0%	-23
Cc1cc(OCC(=O)NNC(=O)c2cccs2)ccc1Br	8%	4%	10%	2%	15
CN(N=Cc1ccccc1)C(=S)Nc1ccccc1	12µM*	9%	-76%	-1%	44
COc1cccc(-n2nnc3c(=O)n(CC(=O)Nc4ccc(C)cc4)cnc32)c1	0%	0%	-8%	14%	-15
COc1ccccc1CNC(=O)COC(=O)Cc1ccc(Cl)cc1	21%	6%	7%	4%	15
COC(=O)[C@@]12CCCCN1[C@H](c1ccc(-c3ccc4c(c3)OCO4)c(OC)c1)[C@@H]1C(=O)N(C)C(=O)[C@@H]12	?	1%	?	-17%	4
CCc1cnc(Nc2nc(C(N)c3ccccc3Cl)cs2)nc1 (stereo unspecified)	?	-1%	?	-22%	-13
Cc1sc2ncn(CC(=O)Nc3ccc(C(F)(F)F)cc3)c(=O)c2c1S(=O)(=O)N1CCN(C)CC1	1.3µM*	.	?	.	.
